In experiment [1] the target is Nuclear respiratory factor 1 (Homo sapiens) (UniProt Q16656). In words: ATG_NRF1_CIS: Attagene CIS-FACTORIAL HepG2 Assay for human Nuclear Respiratory Factor 1 (NRF1) Orphan Gene (AID 2282987). To be noted: HepG2 NRF1 cis-element reporter, Attagene multiplex; actives raise or lower the signal. In a few lines:
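Human hepatoma HepG2 cells carrying transfected promoter-regulated reporter units were incubated with test chemicals for 24 h. Reporter transcripts were measured by RT-PCR plus capillary electrophoresis, and endpoints derived by bidirectional fitting with DMSO as baseline.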

Experiment [2] is described as follows: ATG_NFI_CIS: Attagene CIS-FACTORIAL HepG2 Assay for human Nuclear Factor I (NFI) (AID 2282989). To be noted: HepG2 cis-regulatory reporter, NFI response element transcription; actives raise or lower the signal. The essentials: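 Endogenous TF activity in HepG2 cells transiently transfected with cis-element-driven multiplexed reporter units, read 24 h after dosing. Reporter mRNA quantified by RT-PCR, 6-FAM labelling, HpaI digestion and capillary electrophoresis; bidirectional fit versus DMSO.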

Experiment [3] concerns the target Myc proto-oncogene protein (Homo sapiens) (UniProt P01106). Nature of the experiment: ATG_Myc_CIS: Attagene CIS-FACTORIAL HepG2 Assay for human Myelocytomatosis (Myc) Proto-Oncogene Transcription Factor (AID 2282990). To be noted: HepG2, Attagene cis-reporter transcription factor activity; actives raise or lower the signal. The essentials: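 Cells of the HepG2 human liver line bear multiple cis-driven reporter transcription units. Reporter mRNA after 24 h exposure is reverse-transcribed, amplified, labelled and resolved by capillary electrophoresis, with gain- or loss-of-signal fitting relative to DMSO.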

The nature of experiment [4]: ATG_NF_kB_CIS: Attagene CIS-FACTORIAL HepG2 Assay for human Nuclear Factor Kappa B (NF-kB) (AID 2282991). The conditions noted are these: HepG2 Attagene cis-factorial NF-kB reporter mRNA; actives raise or lower the signal. The essentials:
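Multiplexed cis-reporter assay in transiently transfected HepG2. 24 h treatment; RNA isolated, RT-PCR, labelled fragments resolved by CE. DMSO baseline.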

Experiment [5] can be described thus: ATG_NRF2_ARE_CIS: Attagene CIS-FACTORIAL HepG2 Assay for human Nuclear Factor Erythroid 2 Related Factor 2 (NFR2) response to Antioxidant Response Elements (ARE) (AID 2282992).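 On AC50: reporter mRNA level measured by RT-PCR and capillary electrophoresis fluorescence.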 To be noted: HepG2 Attagene ARE/NRF2 reporter, transcription factor activity; actives raise or lower the signal. The essentials:
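Cis-factorial assay: transfected HepG2 reporter library, 24 h dosing, mRNA readout via RT-PCR/CE; DMSO-referenced bidirectional analysis.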

Experiment [6] is described as follows: BSK_3C_TissueFactor: BioMAP Diversity Plus: 3C Assay for Tissue Factor Biomarker Activity (AID 2282997). The conditions noted are these: BioMAP 3C HUVEC, tissue factor biomarker readout; actives raise or lower the signal. The essentials: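 Human vascular primary cells (umbilical vein endothelium) received test chemical; Tissue Factor was determined by ELISA at 24 h, and both gain and loss of signal versus DMSO were fitted.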

The nature of experiment [7]: BSK_3C_uPAR: BioMAP Diversity Plus: 3C Assay for Urokinase-type plasminogen activator receptor (uPAR) Biomarker Activity (AID 2282998). The conditions noted are these: BioMAP 3C HUVEC, uPAR biomarker ELISA; actives raise or lower the signal. In a few lines:
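Primary human umbilical vein endothelial cells, 3C system; surface uPAR measured by ELISA 24 h after dosing. Cytotoxicity via SRB total protein in parallel cultures; bidirectional fit against DMSO.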

A short description of experiment [8]: BSK_3C_VCAM1: BioMAP Diversity Plus: 3C Assay for Vascular cell adhesion molecule 1 (VCAM1) Biomarker Activity (AID 2282999). To be noted: BioMAP 3C HUVEC, VCAM1 ELISA, cytokine-stimulated; actives raise or lower the signal. In a few lines:
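Endothelial cells from human umbilical vein are treated with test chemical. At 24 h, VCAM-1 is measured by ELISA, and responses in either direction are fitted relative to DMSO.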
A general note: ELISA stands for enzyme-linked immunosorbent assay.

Experiment [9] in a line: BSK_4H_Eotaxin3: BioMAP Diversity Plus: 4H Assay for Eotaxin 3 Biomarker Activity (AID 2283000).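 On outcome: CCL26 protein level quantified by ELISA in parallel with SRB cytotoxicity check.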 The conditions noted are these: primary human endothelial cells (HUVEC); actives raise or lower the signal. The essentials:
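Readout is Eotaxin-3 (CCL26) level by ELISA in primary human umbilical vein endothelial cells harvested 24 h after chemical exposure; activity fitted in both directions against DMSO control.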

The target in experiment [10] is human Peroxisome Proliferator-activated Receptor delta (PPARd), PPARD (gene 5467) (UniProt Q03181). In words: ATG_PPARd_TRANS: Attagene TRANS-FACTORIAL HepG2 Assay for human Peroxisome Proliferator-activated Receptor delta (PPARd) (AID 2283002; active means hit-call score of the fitted dose curve at least 0.9, where 1 is the maximum). The essentials: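 Cell-based TRANS reporter: HepG2, transient MRTU transfection, 24 h exposure. Readout = reporter mRNA (RT-PCR/CE, 6-FAM). Gain-of-signal fit vs DMSO control.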

Read-out in experiment [11]: Intercellular Adhesion Molecule 1 (ICAM1), ICAM1 (gene 3383)
In words: BSK_3C_ICAM1: BioMAP Diversity Plus: 3C Assay for Intercellular Adhesion Molecule 1 (ICAM1) Biomarker Activity (AID 2283003). The conditions noted are these: primary human endothelial cells (HUVEC); actives raise or lower the signal. In a few lines:
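HUVEC primary cells stimulated under 3C conditions; ICAM1 measured by ELISA 24 h after compound dosing. Curves fitted bidirectionally against the DMSO baseline. Overt cytotoxicity checked by SRB staining of parallel cultures.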

For experiment [12], the target named is human Retinoic Acid Receptor beta (RARb), RARB (gene 5915) (UniProt P10826). Nature of the experiment: ATG_RARb_TRANS: Attagene TRANS-FACTORIAL HepG2 Assay for human Retinoic Acid Receptor beta (AID 2283004; active means hit-call score of the fitted dose curve at least 0.9, where 1 is the maximum). The essentials:
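Readout is reporter mRNA induction: RNA reverse-transcribed, PCR-amplified, FAM-labelled, HpaI-cut and resolved by capillary electrophoresis. Transiently transfected HepG2 cells carrying exogenous NR–Gal4 chimeras were dosed for 24 h; activity fitted upward relative to DMSO.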

In experiment [13] the target is Retinoic acid receptor alpha (Homo sapiens) (UniProt P10276). In words: ATG_RARa_TRANS: Attagene TRANS-FACTORIAL HepG2 Assay for human Retinoic Acid Receptor alpha (RARa) (AID 2283005; active means hit-call score of the fitted dose curve at least 0.9, where 1 is the maximum). The essentials:
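Reporter transcripts, measured by RT-PCR with fluorescent labeling and capillary electrophoresis after 24 h dosing, reflect activity of an exogenous human RARa–GAL4 fusion in transiently transfected HepG2. Fitted for increase relative to DMSO.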

A short description of experiment [14]: BSK_3C_Proliferation: Cell Proliferation Assessment in the BioMAP Diversity Plus: 3C Assay (AID 2283006).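 On AC50: potency may reflect either rise or fall in cell number versus DMSO.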 The conditions noted are these: primary human endothelial cells (HUVEC). The essentials:
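Subconfluent HUVEC (3C system) cultured with chemical; relative cell number read at 48 h by sulforhodamine B total-protein staining (0.1% SRB after 10% TCA fixation, 560 nm). Bidirectional fit relative to DMSO.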

Experiment [15] concerns the target Peroxisome proliferator-activated receptor gamma (Homo sapiens) (UniProt P37231). Nature of the experiment: ATG_PPARg_TRANS: Attagene TRANS-FACTORIAL HepG2 Assay for human Peroxisome Proliferator-activated Receptor-gamma (PPARg) (AID 2283007; active means hit-call score of the fitted dose curve at least 0.9, where 1 is the maximum). The essentials:
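Human hepatoma HepG2, transient MRTU transfection, 24 h treatment. mRNA reporter signal by RT-PCR plus capillary electrophoresis, fluorescence detection; fitted for increase over DMSO negative control.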

The target in experiment [16] is human Retinoic Acid Receptor gamma (RARg), RARG (gene 5916) (UniProt P13631). Nature of the experiment: ATG_RARg_TRANS: Attagene TRANS-FACTORIAL HepG2 Assay for human Retinoic Acid Receptor gamma (RARg) (AID 2283009; active means hit-call score of the fitted dose curve at least 0.9, where 1 is the maximum). The essentials:
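HepG2 transiently transfected with GAL4-UAS reporter units and chimeric NR-Gal4 constructs; 24 h compound exposure. Reporter mRNA quantified by RT-PCR, FAM labeling, HpaI digestion and capillary electrophoresis; gain-of-signal versus DMSO.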

The nature of experiment [17]: ATG_Oct_MLP_CIS: Attagene CIS-FACTORIAL HepG2 Assay for human Octamer-Binding Transcription Factor (Oct) (AID 2282993). To be noted: HepG2 Attagene cis-factorial Oct reporter, mRNA; actives raise or lower the signal. The essentials: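 HepG2 cells transiently transfected with cis-element-driven reporter transcription units (endogenous TF activity); 24 h compound exposure. Reporter mRNA quantified by RT-PCR, 6-FAM labelling, HpaI digestion and capillary electrophoresis; bidirectional fit versus DMSO baseline.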

Experiment [18] deals with Cellular tumor antigen p53 (Homo sapiens) (UniProt P04637). Nature of the experiment: ATG_p53_CIS: Attagene CIS-FACTORIAL HepG2 Assay for human p53 Transcription Factor (AID 2282994). To be noted: HepG2 p53 cis-element reporter, Attagene mRNA; actives raise or lower the signal. In a few lines: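 Using HepG2 hepatoma cells carrying cis-acting multiplexed reporters, mRNA induction is detected after a 24 h exposure. Gain- and loss-of-signal responses are fitted relative to DMSO-treated cells.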

The target in experiment [19] is human Peroxisome Proliferator-activated Receptor alpha (PPARa), PPARA (gene 5465) (UniProt Q07869). Nature of the experiment: ATG_PPARa_TRANS: Attagene TRANS-FACTORIAL HepG2 Assay for human Peroxisome Proliferator-activated Receptor alpha (PPARa) (AID 2283001; active means hit-call score of the fitted dose curve at least 0.9, where 1 is the maximum). In a few lines: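 Read-out is fluorescence of reporter cDNA fragments resolved by capillary electrophoresis after RT-PCR. Human HepG2 liver cells carried transfected PPARa-Gal4 chimera and GAL4-UAS reporter units, treated 24 h; activity scored as increase over DMSO.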

Experiment [20] concerns the target Nuclear receptor subfamily 1 group I member 2 (Homo sapiens) (UniProt O75469). Nature of the experiment: ATG_PXR_TRANS: Attagene TRANS-FACTORIAL HepG2 Assay for human Pregnane X Receptor (PXR) (AID 2283008; active means hit-call score of the fitted dose curve at least 0.9, where 1 is the maximum). In a few lines: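 Fluorescence intensity of FAM-labelled, HpaI-digested reporter amplicons, separated by capillary electrophoresis, quantifies induction. HepG2 cells with PXR-Gal4 trans-reporter system were exposed 24 h; DMSO defines baseline.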

Each structure is given as a SMILES string. Values joined by “and” are separate entries in the source; they are usually repeats but may differ in a detail not shown here. Equal values may be shown once. Results filed as inconclusive are left out. More than one record can exist for a structure, and the calls need not agree. Active and inactive are the calls of the source. How the source made its calls, unless noted: active means hit-call score of the fitted dose curve at least 0.9, where 1 is the maximum; inactive means score below 0.9.

Chain of human Peroxisome Proliferator-activated Receptor delta (PPARd), PPARD (gene 5467) (Q03181 whole entry, looked up): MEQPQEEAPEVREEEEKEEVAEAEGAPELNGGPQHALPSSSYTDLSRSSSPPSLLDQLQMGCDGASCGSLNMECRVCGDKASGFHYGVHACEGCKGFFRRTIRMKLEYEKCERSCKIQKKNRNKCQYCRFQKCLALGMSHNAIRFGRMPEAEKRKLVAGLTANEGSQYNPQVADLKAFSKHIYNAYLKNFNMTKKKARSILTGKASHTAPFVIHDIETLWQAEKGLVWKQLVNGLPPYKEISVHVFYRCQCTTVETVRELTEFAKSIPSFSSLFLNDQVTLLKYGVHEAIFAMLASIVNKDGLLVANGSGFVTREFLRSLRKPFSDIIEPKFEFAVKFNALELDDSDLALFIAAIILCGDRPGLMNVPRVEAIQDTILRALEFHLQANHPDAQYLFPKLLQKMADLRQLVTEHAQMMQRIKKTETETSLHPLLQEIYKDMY
Chain of human Retinoic Acid Receptor gamma (RARg), RARG (gene 5916) (P13631 whole entry, looked up, the tested form may be a part): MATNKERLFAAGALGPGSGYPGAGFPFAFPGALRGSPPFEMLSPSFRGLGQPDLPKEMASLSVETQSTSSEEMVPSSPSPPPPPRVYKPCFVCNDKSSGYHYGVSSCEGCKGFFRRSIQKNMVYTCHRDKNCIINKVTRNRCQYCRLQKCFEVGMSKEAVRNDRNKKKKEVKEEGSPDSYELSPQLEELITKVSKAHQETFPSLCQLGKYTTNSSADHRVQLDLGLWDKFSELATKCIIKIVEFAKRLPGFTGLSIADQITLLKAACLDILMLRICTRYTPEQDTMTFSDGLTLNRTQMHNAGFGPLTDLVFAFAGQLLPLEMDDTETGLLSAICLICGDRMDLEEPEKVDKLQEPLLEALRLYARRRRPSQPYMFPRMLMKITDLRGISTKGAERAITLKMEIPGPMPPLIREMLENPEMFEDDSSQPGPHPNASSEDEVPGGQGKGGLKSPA
Chain of Retinoic acid receptor alpha (Homo sapiens) (P10276 whole entry, looked up, the tested form may be a part): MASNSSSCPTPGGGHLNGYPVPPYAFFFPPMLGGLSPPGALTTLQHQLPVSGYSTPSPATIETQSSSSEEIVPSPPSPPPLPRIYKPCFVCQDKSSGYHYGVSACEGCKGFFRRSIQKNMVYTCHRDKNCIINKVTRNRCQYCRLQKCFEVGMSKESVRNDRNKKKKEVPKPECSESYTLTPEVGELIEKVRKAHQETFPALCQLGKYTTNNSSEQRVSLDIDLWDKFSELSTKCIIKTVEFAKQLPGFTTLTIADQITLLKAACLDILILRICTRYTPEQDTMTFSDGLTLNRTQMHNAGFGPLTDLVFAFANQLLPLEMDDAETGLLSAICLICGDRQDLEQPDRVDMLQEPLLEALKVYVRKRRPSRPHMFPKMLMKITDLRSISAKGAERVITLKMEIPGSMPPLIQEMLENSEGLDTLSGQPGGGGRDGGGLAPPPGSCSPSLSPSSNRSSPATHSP
Chain of Nuclear respiratory factor 1 (Homo sapiens) (Q16656 whole entry, looked up): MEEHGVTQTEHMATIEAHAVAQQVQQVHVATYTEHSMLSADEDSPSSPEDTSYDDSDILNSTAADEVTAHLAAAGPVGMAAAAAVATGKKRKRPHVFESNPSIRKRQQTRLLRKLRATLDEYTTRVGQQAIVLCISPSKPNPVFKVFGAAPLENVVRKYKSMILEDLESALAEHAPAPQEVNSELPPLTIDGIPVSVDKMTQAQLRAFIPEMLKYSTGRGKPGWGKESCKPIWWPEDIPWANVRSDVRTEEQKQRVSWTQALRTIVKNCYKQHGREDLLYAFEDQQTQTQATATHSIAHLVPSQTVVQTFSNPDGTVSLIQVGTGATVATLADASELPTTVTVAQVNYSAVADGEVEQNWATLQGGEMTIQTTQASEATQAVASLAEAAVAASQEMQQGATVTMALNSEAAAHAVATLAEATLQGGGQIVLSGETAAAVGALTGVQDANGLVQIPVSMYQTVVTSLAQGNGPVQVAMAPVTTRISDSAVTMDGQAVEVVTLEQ
Chain of Nuclear receptor subfamily 1 group I member 2 (Homo sapiens) (O75469 whole entry, looked up, the tested form may be a part): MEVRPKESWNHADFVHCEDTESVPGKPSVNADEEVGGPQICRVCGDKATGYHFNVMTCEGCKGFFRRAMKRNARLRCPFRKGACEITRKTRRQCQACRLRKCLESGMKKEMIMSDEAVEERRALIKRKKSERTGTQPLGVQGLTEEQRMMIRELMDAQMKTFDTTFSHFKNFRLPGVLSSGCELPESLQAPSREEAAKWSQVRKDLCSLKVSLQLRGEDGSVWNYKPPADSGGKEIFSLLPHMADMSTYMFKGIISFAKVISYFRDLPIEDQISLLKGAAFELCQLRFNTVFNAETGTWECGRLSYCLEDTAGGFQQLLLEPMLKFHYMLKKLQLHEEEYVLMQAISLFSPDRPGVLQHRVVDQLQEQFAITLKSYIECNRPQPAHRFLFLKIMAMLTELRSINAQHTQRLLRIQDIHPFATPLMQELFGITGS
Chain of human Retinoic Acid Receptor beta (RARb), RARB (gene 5915) (P10826 whole entry, looked up, the tested form may be a part): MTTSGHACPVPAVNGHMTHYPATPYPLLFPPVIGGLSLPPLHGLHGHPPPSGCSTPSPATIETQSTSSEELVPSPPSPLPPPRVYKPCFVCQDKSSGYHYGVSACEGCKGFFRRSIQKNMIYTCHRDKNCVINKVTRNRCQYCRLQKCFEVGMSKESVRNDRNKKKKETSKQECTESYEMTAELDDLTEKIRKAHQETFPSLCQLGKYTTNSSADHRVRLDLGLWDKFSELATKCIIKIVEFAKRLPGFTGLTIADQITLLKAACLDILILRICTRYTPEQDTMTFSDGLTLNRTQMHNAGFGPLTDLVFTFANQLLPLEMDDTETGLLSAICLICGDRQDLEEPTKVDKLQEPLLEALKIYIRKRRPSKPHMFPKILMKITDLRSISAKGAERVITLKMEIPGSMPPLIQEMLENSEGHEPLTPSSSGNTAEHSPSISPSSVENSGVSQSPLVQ
Chain of Cellular tumor antigen p53 (Homo sapiens) (P04637 whole entry, looked up): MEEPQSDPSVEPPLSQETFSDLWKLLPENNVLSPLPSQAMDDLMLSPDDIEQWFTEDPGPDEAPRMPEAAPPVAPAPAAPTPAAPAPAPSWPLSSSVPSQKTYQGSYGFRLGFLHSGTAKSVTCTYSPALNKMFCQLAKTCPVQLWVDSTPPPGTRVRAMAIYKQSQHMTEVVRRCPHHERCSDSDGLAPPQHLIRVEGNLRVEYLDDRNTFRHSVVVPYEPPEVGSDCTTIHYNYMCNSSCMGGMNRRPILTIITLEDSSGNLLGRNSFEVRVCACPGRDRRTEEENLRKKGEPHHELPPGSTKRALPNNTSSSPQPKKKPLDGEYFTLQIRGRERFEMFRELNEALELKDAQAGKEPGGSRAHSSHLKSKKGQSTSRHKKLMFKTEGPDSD
Chain of Peroxisome proliferator-activated receptor gamma (Homo sapiens) (P37231 whole entry, looked up): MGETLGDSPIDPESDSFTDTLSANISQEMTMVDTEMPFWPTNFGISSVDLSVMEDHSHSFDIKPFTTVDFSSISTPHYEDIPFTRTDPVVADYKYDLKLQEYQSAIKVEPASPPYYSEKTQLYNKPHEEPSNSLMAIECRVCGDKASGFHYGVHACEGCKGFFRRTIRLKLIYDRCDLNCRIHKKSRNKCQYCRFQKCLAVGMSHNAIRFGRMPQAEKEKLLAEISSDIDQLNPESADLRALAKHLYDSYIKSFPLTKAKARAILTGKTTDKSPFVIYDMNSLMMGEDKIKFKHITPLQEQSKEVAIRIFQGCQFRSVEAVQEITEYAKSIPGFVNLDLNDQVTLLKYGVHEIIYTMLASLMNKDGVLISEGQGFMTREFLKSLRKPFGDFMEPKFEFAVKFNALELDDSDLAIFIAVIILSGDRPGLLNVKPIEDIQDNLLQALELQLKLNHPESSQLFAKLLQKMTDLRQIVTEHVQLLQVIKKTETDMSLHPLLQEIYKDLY
Chain of Myc proto-oncogene protein (Homo sapiens) (P01106 whole entry, looked up): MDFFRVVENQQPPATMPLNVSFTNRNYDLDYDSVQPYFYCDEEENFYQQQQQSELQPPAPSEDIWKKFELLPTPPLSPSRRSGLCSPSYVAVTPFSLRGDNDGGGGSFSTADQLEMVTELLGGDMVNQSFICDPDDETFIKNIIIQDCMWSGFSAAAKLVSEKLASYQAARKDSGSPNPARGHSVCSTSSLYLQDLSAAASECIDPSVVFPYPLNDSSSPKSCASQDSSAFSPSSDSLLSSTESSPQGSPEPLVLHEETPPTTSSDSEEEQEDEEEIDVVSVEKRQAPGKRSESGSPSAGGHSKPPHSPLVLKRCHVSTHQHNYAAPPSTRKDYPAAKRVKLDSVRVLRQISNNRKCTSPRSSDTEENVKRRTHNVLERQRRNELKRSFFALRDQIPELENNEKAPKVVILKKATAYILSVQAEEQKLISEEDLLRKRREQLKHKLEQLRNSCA
Chain of human Peroxisome Proliferator-activated Receptor alpha (PPARa), PPARA (gene 5465) (Q07869 whole entry, looked up, the tested form may be a part): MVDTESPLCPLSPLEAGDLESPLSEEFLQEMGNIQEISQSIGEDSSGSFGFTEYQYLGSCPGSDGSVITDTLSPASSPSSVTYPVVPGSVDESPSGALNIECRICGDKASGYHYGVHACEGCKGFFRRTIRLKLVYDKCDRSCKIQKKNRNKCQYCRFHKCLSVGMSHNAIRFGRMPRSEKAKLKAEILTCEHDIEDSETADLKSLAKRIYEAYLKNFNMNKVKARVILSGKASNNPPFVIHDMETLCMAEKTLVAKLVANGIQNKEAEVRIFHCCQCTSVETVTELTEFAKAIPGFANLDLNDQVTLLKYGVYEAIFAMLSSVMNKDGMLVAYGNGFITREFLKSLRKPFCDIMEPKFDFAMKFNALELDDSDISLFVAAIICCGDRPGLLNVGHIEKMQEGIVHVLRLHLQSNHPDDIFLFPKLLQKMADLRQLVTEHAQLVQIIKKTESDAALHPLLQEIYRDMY

Take `CCCCCCCCC(F)(F)C(F)(F)C(F)(F)C(F)(F)C(F)(F)C(F)(F)F`: the call in experiment [1], in [3], in experiment [4], in experiment [5], in experiment [6] and in [7] was inactive. In addition, the result in experiment [8], in [9], in experiment [10], in experiment [11], in experiment [12] and in experiment [13] was inactive. The result in experiment [14], in experiment [15] and in experiment [16] was inactive. For the same compound, in experiment [2], the half-maximal activity concentration (AC50) is 36 µM (active).
For `Cc1cc(C)cc(O)c1`, the call in experiment [1], in [3], in experiment [5], in experiment [17], in [18] and in [19] was inactive. Also, the outcome in experiment [12], in experiment [13], in experiment [15], in experiment [20] and in experiment [16] was inactive.
Turning to `OCCCC(F)(F)C(F)(F)C(F)(F)C(F)(F)C(F)(F)C(F)(F)C(F)(F)F`, the AC50 is 71.1 µM (active) and 267 µM (active) in [2]; 79.9 µM (active) in experiment [3]; 73.6 µM (active) in [4]; 67.1 µM (active) and 133 µM (active) in experiment [5]; 50 µM (active) and 245 µM (active) in experiment [17]; 54.8 µM (active) and 21.6 µM (active) in [6]. For the same compound, the AC50 in experiment [7] is 44.8 µM (active) and 43.5 µM (active); in experiment [9] it was 45.2 µM (active) and 43.2 µM (active); in experiment [11], 45.1 µM (active) and 52.9 µM (active); in experiment [14], 10.3 µM (active) and 10.4 µM (active). For the same compound, the result in experiment [3], in experiment [4], in [18], in [10], in [15] and in [20] was inactive. The result in experiment [16] was inactive.
As to `FC(F)(F)C(F)(F)C(F)(F)N(C(F)(F)C(F)(F)C(F)(F)F)C(F)(F)C(F)(F)C(F)(F)F`, the outcome in [1], in [2], in [3], in experiment [4], in experiment [5] and in [6] was inactive. Also, the result in experiment [7], in experiment [9], in experiment [10], in [11], in experiment [12] and in experiment [13] was inactive. Also, the outcome in experiment [14], in experiment [15] and in [16] was inactive.

In general, AC50 refers to the midpoint of the concentration-response curve, whichever way the signal moves.

Values taken from PubChem BioAssay (EPA / NIEHS).
